The record followed here is ChEMBL document CHEMBL3988442, “University of Dundee, Small-Polar-MMV Screening Library” (2021).

What all share (parameters): scale not given: direction of the effect not stated beside the values
Assay [1] has as its target Protein translocase subunit SecA (Escherichia coli (strain K12)) (UniProt P10408). As to the kind of experiment: Assay to Identify E. coli SecA ATPase Inhibitors. It is filed as functional. The note with it: 30 µM.
Assay [2] addresses T1, Ubiquitin-activating enzyme e1, putative (Leishmania donovani (strain BPK282A1)) (UniProt E9BSI1).
T1 sequence (whole entry): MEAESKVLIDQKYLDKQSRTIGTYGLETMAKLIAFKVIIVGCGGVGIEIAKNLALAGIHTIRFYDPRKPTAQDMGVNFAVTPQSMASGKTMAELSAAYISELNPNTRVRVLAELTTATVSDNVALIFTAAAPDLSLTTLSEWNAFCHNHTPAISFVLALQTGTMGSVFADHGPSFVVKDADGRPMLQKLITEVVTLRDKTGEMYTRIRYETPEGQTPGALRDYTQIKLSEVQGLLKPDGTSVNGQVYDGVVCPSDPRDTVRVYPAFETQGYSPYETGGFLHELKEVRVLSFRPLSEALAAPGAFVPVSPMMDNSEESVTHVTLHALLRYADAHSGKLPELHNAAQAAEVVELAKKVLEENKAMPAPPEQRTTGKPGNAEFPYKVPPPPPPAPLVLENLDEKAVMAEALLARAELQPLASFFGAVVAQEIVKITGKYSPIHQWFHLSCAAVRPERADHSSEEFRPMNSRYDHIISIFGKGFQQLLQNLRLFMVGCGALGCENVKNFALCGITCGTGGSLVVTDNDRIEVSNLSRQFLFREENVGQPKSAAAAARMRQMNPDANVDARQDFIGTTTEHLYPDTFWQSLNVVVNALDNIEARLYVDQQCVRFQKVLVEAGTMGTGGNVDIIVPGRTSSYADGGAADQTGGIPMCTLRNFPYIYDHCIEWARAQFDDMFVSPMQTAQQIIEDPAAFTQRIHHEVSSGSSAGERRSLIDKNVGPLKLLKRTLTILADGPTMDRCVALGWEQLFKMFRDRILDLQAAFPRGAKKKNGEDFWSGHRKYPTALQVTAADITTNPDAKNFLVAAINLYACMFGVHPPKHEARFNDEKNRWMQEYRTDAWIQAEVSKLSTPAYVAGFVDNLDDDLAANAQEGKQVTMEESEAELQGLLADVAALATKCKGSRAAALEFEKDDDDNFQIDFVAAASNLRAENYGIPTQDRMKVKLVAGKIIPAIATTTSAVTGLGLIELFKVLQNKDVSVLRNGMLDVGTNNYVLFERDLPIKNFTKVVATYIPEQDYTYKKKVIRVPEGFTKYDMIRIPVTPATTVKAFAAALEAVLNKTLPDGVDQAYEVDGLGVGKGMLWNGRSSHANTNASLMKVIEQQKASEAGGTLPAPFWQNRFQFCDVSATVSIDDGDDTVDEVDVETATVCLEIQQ
As to the kind of experiment: Leishmania donovani Ubiquitin Activating Enzyme (LdE1). It is filed as functional. The note with it: 30 µM.

For assay [3], the target named is AMP-activated protein kinase, AMPK (Homo sapiens) (UniProt P54646+O43741+P54619+Q9UGJ0+Q9Y478+Q13131+Q9UGI9). In words: AMP-dependent Kinase enzyme assay. An in vitro enzyme assay that detects ADP turnover that is directly proportional to AMPK activity. This uses naive AMPK that is activated during the assay with MK-8722. The format is functional. The note with it: 30 µM.

Assay [4] concerns the target Sialic acid-binding Ig-like lectin 9 (Homo sapiens) (UniProt Q9Y336). As to the kind of experiment: Hs-Siglec9 ALPHAscreen SOP 20170721. To be noted: 10 µM. (Alpha assays give light when donor and acceptor beads are brought close together.)
The next assay relates to Trypanosoma cruzi. In words: Trypanosoma cruzi phosphomannomutase and mannose-1-phosphate guanylyltransferase assay. It is filed as functional. To be noted: 10 µM.
Assay [5] concerns the target T2, Arginase-2, mitochondrial (Homo sapiens) (UniProt P78540).
T2 sequence (whole entry): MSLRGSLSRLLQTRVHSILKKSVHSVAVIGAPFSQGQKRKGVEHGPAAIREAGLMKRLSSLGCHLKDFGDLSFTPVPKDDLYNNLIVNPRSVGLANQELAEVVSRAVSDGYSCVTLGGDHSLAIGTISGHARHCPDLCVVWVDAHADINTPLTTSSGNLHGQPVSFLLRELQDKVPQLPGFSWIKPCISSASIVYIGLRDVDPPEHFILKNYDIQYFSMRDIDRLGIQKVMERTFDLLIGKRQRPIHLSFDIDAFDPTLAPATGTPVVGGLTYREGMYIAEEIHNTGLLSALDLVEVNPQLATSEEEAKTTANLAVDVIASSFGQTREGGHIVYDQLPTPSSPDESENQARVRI
In words: in vitro enzyme assay to detect the production of urea directly proportional to the activity of Arginase II. Further: in the data most compounds retested in dose-response had high values. The format is functional. The note with it: 33.3 µM.

For assay [6], the target named is T3, Proteasome subunit beta (Trypanosoma cruzi) (UniProt O96673).
T3 sequence (whole entry): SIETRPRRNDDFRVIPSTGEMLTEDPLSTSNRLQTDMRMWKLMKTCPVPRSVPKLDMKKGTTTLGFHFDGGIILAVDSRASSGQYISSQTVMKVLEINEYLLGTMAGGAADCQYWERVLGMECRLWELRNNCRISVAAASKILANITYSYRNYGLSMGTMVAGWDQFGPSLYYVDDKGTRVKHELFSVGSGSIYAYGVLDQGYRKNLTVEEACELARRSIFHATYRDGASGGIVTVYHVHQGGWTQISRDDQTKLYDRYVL
In words: Trypanosoma cruzi proteasome chymotrypsin-like activity (TcProtChymo) assay. Further: in the data most compounds retested in dose-response had high values. It is filed as functional. To be noted: 9.37 µM.

For another assay, the species on record is Homo sapiens. As to the kind of experiment: To identify inhibition of the IFN signalling (Jak-Stat) pathway via expression of an eGFP reporter gene under the control of an IFN-stimulated response element (ISRE) containing MxA promoter. It is filed as functional. To be noted: 30 µM.
Assay [7] deals with T4, Tyrosyl-tRNA synthetase, putative (Trypanosoma cruzi (strain CL Brener)) (UniProt Q4DSP6).
T4 sequence (whole entry): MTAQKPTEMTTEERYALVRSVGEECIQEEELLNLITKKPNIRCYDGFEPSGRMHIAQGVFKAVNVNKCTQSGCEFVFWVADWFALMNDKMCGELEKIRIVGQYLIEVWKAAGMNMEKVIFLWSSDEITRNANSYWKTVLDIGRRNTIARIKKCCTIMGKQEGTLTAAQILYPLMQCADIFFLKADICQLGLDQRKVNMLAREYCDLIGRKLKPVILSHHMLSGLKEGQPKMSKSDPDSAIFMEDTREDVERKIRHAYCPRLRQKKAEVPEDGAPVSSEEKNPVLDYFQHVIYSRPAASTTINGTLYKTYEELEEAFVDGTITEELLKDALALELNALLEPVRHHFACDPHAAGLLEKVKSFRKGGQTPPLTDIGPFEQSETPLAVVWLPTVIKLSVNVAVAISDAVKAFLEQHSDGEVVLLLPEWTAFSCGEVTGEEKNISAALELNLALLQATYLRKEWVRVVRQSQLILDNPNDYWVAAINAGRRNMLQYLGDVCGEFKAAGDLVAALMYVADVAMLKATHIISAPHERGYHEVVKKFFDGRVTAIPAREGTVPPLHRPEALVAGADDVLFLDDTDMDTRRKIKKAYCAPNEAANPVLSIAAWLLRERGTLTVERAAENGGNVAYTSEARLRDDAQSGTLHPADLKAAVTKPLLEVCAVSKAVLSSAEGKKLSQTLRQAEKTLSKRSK
As to the kind of experiment: Trypanosoma cruzi tyrosyl tRNA synthetase (TcYRS) _High Tyrosine SOP. Further: in the data most compounds retested in dose-response had high values. It is filed as functional. To be noted: 30 µM.

Assay [8] addresses T4, Tyrosyl-tRNA synthetase, putative (Trypanosoma cruzi (strain CL Brener)). In words: Trypanosoma cruzi tyrosyl tRNA synthetase (TcYRS) SOP. The format is functional. The note with it: 30 µM.
In assay [9] the target is Chromo domain-containing protein 1 (Saccharomyces cerevisiae (strain ATCC 204508 / S288c) (Baker's yeast)) (UniProt P32657). As to the kind of experiment: ScCHD-1 Enzyme Inhibition Assay. Further: in the data most compounds retested in dose-response had high values. It is filed as functional. The note with it: 30 µM.

For some of these results: Potency and affinity values are given separately.

Sequence of Sialic acid-binding Ig-like lectin 9 (Homo sapiens) (Q9Y336 whole entry): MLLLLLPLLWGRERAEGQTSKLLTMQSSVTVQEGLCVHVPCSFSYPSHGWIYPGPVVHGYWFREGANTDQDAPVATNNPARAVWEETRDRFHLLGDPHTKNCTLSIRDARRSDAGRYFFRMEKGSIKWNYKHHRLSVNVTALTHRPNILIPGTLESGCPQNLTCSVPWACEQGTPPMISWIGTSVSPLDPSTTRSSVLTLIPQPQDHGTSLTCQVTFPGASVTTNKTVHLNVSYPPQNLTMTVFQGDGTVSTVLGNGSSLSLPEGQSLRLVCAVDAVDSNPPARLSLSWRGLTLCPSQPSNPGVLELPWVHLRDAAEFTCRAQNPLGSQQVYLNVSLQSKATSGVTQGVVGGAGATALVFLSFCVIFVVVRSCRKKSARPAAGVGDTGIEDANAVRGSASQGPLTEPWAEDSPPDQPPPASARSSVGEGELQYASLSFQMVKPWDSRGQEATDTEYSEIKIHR
Sequence of Protein translocase subunit SecA (Escherichia coli (strain K12)) (P10408 whole entry): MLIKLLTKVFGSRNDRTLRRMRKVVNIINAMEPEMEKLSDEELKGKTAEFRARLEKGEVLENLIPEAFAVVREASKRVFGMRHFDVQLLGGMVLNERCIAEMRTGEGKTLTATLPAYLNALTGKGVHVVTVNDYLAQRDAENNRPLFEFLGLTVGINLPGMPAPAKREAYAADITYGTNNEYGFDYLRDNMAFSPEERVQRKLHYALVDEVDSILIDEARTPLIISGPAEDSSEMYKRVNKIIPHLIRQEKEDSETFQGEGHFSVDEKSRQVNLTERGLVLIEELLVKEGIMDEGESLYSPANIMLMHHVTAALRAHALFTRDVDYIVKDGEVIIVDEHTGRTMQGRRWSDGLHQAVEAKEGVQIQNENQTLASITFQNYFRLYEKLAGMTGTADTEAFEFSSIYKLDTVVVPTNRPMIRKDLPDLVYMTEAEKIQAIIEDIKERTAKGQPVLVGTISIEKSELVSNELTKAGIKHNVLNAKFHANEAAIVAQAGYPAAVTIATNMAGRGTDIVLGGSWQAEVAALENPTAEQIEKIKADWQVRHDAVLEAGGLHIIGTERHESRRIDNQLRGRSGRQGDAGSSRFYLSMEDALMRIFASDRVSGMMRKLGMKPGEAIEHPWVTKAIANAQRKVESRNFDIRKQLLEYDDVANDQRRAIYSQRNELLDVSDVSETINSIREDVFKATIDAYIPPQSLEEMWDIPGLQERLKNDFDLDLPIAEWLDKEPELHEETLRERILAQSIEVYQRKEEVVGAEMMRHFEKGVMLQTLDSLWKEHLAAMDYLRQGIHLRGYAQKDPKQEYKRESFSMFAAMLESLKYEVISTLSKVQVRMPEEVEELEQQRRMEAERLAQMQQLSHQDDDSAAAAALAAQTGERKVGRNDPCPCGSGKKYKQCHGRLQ
Sequence of Chromo domain-containing protein 1 (Saccharomyces cerevisiae (strain ATCC 204508 / S288c) (Baker's yeast)) (P32657 whole entry, the tested form may be a part): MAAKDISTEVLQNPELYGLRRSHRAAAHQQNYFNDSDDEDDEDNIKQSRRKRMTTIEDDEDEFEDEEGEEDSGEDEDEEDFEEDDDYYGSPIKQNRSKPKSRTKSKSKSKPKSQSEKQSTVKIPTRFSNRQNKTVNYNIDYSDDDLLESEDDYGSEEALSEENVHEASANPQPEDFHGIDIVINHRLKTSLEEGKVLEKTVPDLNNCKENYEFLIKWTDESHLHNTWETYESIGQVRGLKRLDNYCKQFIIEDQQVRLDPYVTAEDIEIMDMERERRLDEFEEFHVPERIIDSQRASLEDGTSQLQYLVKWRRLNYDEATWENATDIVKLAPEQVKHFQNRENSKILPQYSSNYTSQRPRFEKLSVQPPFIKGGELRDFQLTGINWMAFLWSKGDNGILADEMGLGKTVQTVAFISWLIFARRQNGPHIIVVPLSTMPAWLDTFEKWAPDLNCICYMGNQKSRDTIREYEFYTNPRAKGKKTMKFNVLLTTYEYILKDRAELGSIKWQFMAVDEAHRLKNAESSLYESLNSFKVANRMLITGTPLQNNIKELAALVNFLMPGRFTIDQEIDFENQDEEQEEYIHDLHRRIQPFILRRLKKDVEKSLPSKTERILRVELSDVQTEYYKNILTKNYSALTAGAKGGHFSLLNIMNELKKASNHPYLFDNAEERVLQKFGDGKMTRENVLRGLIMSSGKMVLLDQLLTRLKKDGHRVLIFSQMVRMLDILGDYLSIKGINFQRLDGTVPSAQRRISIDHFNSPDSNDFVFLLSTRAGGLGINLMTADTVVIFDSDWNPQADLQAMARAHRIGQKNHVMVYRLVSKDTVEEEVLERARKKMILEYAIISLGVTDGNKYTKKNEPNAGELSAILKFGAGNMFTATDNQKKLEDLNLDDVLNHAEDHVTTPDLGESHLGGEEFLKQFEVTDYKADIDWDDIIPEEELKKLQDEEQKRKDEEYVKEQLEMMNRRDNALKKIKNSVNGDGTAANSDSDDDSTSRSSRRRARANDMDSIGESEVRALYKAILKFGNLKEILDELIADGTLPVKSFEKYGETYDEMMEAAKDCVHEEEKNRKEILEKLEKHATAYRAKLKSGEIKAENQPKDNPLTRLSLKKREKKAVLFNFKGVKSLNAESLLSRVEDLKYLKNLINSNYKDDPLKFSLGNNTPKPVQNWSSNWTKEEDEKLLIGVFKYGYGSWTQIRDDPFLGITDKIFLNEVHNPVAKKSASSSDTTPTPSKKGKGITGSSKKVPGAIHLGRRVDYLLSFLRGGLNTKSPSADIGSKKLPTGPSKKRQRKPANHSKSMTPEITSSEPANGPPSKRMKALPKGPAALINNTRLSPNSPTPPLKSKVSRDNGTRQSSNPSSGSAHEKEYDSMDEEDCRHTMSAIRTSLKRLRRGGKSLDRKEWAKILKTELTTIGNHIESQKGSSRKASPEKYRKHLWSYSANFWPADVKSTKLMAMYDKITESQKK

`COc1ccsc1C(=O)N1CCCC(n2nc(C)nc2C)C1` (stereo not drawn): the Percent Effect in [1] was 0.303%; in [2], 0%; in assay [3], -4.74%; in assay [4], -3.48%; in the assay on Trypanosoma cruzi, -6.89%; in assay [5], 2.66%. In addition, the Percent Effect was -1.72% in assay [6]; 6.32% in the assay filed under Homo sapiens; 6.4% in [7]; 3.8% in assay [8]; 1.65% in [9].

Take `CCc1nc(CN(C(C)=O)C2CCN(CCc3cnn(C)c3)C2)no1` (stereo not drawn): the Percent Effect in assay [1] is -2.36%; in [2], 27.9%; in assay [3], -1.95%; in [4] it was -9.07%; with Trypanosoma cruzi it was -0.85%; in assay [5], 3.04%. For the same molecule, the Percent Effect in assay [6] was 0.901%; in the assay filed under Homo sapiens, 22.4%; in assay [7] it was -19.2%; in [8], 16.5%; in assay [9] it was -7.18%.

For the molecule `COCc1nc(N(C)C)ncc1C(=O)Nc1ccn(C)n1`, the Percent Effect was -6.73% in assay [1]; 12% in assay [2]; -5.52% in assay [3]; 4.28% in [4]; 1.38% in the assay with Trypanosoma cruzi; -7.22% in [5]. For the same molecule, the Percent Effect in assay [6] was 5.36%; in the assay listed under Homo sapiens, 0.526%; in assay [7] it was 4.23%; in assay [8], 10.3%; in assay [9] it was -10.2%.

As to `Cc1ccc(-n2nnc(CC(=O)N3CCOCC3)c2C)cc1`, the Percent Effect is -3.24% in assay [1]; 18.2% in assay [2]; -1.18% in assay [3]; 11.4% in assay [4]; 5.61% in the assay with Trypanosoma cruzi; -12.4% in [5]. The Percent Effect in assay [6] is 13%; in the assay listed under Homo sapiens, 6.11%; in assay [7] it was 6.45%; in assay [8] it was 18.5%; in assay [9], -6.8%.

For `Cc1nn(C)c(C)c1-c1cncc(C2CCN(S(C)(=O)=O)CC2)n1`, the Percent Effect is 0.332% in assay [1]; -2.67% in assay [2]; 22.7% in assay [3]; 4.44% in assay [4]; -1.77% in the assay with Trypanosoma cruzi; 2.1% in assay [5]. The Percent Effect in assay [6] was -3.96%; in the assay listed under Homo sapiens, 25.6%; in assay [7] it was 3.19%; in [8] it was 3.85%; in assay [9], 0.849%.

Take `CCCc1nc(CN2CCOC(CNc3cccnn3)C2)cs1` (stereo not drawn): the Percent Effect in [1] was -3.31%; in [2], 2.7%; in assay [3], -3.87%; in assay [4] it was 5.09%; with Trypanosoma cruzi it was -0.849%; in assay [5], -5.61%. Moreover, the Percent Effect in [6] is 10.3%; in the assay filed under Homo sapiens, 7.16%; in [7], 14.3%; in assay [8], 30.9%; in assay [9] it was -7.47%.

Take `O=C(Cn1cc(I)cn1)N1CCCC1`: the Percent Effect was 0.0934% in [1]; -1.33% in [2]; -2.19% in assay [3]; 10.5% in assay [4]; 2.55% in the assay on Trypanosoma cruzi; -2.64% in [5]. The Percent Effect in [6] was 7.02%; in the assay filed under Homo sapiens, 20.5%; in assay [7] it was 5.29%; in [8], 5.13%; in assay [9] it was -2.75%.

As to `CCN1CC2(CC1=O)CN(C(=O)c1ccco1)CCN(C(=O)N(C)C)C2` (stereo not drawn), the Percent Effect in [1] is -0.623%; in [2], 5.48%; in assay [3] it was -1.36%; in assay [4] it was 5.48%; in the assay on Trypanosoma cruzi, -2.18%; in assay [5], -8.78%. For the same molecule, the Percent Effect in assay [6] was 12.6%; in the assay filed under Homo sapiens, 6.21%; in assay [7], 6.25%; in assay [8] it was 1.24%; in assay [9], -1.51%.
